Common to all, as to experiment: DAPPL (digital affinity profiling via proximity ligation, sequencing); 10 mM Tris-HCl pH 7.5, 50 mM NaCl, 1 mM DTT, 4% glycerol, room temperature, 30 min; GST-TFs on glutathione beads, 16-mer random dsDNA library, 0.1% formaldehyde crosslink after washing; high values mean tight binding
One experiment deals with T1, FEV (Homo sapiens, UniProt Q99581 1-238).
T1 sequence: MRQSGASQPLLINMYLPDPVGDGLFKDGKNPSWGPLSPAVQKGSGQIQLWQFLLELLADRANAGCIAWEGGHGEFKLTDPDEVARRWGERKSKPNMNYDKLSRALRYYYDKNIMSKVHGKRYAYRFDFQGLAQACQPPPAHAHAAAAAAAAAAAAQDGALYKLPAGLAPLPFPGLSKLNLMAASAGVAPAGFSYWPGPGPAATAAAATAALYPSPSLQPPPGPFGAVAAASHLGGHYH
The conditions noted are these: protein: recombinant; tags: N-terminal GST; dsDNA, one strand shown. The procedure, abridged: (§1)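 Beads coated with glutathione captured GST-fused human transcription factors that had been expressed in yeast, and the factors were then given DNA barcodes and pooled with a tag-only sample. The pools were incubated with 200 nmole of a random double-stranded 16-mer DNA library in Tris/NaCl/DTT/glycerol buffer for 30 min at room temperature, washed, crosslinked with 0.1% formaldehyde and proximity-ligated with BsaI/T4 ligase at 37 °C for 1 h. PCR amplification and Illumina NextSeq500 sequencing came last. Binding signal is each hexamer's read frequency for a factor divided by its frequency for the tag-only sample.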

The next experiment has as its target ETV5 (Homo sapiens, UniProt P41161 1-510). As to conditions: protein: recombinant; tags: N-terminal GST; dsDNA, one strand shown. The essentials:
as §1

The next experiment deals with HSF1 (Homo sapiens, UniProt Q00613 1-529). The conditions noted are these: protein: recombinant; tags: N-terminal GST; chain copies: 3; dsDNA, one strand shown. The essentials: as §1
HSF1, sequence (Q00613 whole entry): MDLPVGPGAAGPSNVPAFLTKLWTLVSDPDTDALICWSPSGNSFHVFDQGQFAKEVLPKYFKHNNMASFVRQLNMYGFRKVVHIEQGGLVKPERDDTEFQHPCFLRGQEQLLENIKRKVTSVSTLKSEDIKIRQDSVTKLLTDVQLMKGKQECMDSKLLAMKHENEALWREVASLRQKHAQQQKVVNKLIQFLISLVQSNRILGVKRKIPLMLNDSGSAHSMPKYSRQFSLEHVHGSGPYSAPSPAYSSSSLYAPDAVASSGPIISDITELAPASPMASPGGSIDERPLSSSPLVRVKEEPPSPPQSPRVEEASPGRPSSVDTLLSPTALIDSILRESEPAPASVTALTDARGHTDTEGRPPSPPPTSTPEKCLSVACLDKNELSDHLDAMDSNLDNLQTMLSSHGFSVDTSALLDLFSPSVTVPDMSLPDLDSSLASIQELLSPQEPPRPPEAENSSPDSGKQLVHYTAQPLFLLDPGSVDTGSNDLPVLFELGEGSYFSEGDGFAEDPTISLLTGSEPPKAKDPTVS
Another experiment has as its target T2, SPIC (Homo sapiens, UniProt Q8N5J4 1-248).
T2 sequence: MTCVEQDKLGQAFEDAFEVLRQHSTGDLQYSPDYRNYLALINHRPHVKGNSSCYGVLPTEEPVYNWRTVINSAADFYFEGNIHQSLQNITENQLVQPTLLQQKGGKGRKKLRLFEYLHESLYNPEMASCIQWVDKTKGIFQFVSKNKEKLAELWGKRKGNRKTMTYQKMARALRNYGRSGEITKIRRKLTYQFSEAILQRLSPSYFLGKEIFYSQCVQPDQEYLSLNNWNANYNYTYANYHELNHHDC
As to conditions: protein: recombinant; tags: N-terminal GST; dsDNA, one strand shown. The essentials: as §1

Another experiment deals with ELF4 (Homo sapiens, UniProt Q99607 1-663). The conditions noted are these: protein: recombinant; tags: N-terminal GST; dsDNA, one strand shown. The procedure, abridged:
as §1

Another experiment addresses T3, ELK4 (Homo sapiens, UniProt P28324-2 1-405).
T3 sequence: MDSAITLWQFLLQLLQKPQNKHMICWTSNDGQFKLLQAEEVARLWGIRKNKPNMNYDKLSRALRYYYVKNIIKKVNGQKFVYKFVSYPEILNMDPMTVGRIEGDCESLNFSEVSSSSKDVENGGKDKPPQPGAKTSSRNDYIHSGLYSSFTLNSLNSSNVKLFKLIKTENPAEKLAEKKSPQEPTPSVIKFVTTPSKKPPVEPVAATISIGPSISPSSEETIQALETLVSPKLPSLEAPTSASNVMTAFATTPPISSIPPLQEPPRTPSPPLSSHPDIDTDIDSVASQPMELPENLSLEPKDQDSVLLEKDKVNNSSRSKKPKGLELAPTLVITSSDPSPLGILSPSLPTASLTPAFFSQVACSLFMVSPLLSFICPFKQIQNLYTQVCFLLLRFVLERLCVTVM
As to conditions: protein: recombinant; tags: N-terminal GST; dsDNA, one strand shown. The essentials: as §1

Another experiment deals with T4, ETV2 (Homo sapiens, UniProt O00321 1-342).
T4 sequence: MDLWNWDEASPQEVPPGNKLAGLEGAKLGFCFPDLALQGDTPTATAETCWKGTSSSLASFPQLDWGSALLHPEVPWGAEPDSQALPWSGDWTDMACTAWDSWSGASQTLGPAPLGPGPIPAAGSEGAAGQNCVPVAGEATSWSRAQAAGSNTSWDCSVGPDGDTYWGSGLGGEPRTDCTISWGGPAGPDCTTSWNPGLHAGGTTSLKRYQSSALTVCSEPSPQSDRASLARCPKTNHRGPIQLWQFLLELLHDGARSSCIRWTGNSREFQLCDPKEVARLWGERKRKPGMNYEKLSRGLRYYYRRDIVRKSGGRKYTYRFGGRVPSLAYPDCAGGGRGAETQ
The conditions noted are these: protein: recombinant; tags: N-terminal GST; dsDNA, one strand shown. The essentials:
as §1

The target in the next experiment is T5, ELF3 (Homo sapiens, UniProt P78545 1-371).
T5 sequence: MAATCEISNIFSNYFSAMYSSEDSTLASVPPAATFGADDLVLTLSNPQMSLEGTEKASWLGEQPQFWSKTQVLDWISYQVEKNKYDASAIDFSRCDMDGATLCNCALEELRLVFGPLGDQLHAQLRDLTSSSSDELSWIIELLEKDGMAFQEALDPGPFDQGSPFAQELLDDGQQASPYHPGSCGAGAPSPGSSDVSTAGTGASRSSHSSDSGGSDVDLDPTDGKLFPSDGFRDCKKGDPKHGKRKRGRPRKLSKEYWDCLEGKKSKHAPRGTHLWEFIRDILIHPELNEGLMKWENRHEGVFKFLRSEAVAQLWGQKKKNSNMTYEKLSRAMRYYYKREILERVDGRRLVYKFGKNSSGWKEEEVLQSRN
The conditions noted are these: protein: recombinant; tags: N-terminal GST; dsDNA, one strand shown. The essentials: as §1

For a further experiment, the target named is CRX (Homo sapiens, UniProt O43186 1-299). As to conditions: protein: recombinant; tags: N-terminal GST; dsDNA, one strand shown. The essentials:
as §1

The next experiment addresses ETV1 (Homo sapiens, UniProt P50549 1-477). The conditions noted are these: protein: recombinant; tags: N-terminal GST; dsDNA, one strand shown. The essentials: as §1
The next experiment deals with T6, ERF (Homo sapiens, UniProt P50548 1-548).
T6 sequence: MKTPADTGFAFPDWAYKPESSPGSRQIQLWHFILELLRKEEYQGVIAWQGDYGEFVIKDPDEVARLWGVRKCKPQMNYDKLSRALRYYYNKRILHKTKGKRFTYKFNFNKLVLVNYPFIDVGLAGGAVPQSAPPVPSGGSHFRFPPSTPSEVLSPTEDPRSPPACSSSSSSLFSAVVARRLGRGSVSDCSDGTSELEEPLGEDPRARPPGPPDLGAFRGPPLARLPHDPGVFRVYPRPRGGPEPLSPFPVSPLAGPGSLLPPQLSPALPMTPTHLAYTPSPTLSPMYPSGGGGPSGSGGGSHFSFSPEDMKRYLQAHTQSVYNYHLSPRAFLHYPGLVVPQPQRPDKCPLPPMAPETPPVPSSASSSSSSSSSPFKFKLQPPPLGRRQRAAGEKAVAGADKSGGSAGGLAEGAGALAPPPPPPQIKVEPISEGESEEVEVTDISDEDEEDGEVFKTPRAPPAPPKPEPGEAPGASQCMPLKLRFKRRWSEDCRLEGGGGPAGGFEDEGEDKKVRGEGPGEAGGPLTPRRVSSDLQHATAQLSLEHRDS
The conditions noted are these: protein: recombinant; tags: N-terminal GST; dsDNA, one strand shown. The essentials: as §1

For a further experiment, the target named is T7, ETV3L (Homo sapiens, UniProt Q6ZN32 1-361).
T7 sequence: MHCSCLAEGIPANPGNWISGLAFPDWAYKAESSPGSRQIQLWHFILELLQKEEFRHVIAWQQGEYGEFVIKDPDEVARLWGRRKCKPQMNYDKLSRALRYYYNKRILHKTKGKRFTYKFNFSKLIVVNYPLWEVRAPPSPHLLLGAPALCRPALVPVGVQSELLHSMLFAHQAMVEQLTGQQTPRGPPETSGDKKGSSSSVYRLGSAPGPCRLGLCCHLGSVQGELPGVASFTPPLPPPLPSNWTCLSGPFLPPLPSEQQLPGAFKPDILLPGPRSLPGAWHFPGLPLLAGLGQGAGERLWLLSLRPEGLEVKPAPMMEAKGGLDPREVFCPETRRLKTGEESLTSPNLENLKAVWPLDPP
The conditions noted are these: protein: recombinant; tags: N-terminal GST; dsDNA, one strand shown. The essentials:
as §1

The next experiment has as its target T8, ETS2 (Homo sapiens, UniProt P15036 1-469).
T8 sequence: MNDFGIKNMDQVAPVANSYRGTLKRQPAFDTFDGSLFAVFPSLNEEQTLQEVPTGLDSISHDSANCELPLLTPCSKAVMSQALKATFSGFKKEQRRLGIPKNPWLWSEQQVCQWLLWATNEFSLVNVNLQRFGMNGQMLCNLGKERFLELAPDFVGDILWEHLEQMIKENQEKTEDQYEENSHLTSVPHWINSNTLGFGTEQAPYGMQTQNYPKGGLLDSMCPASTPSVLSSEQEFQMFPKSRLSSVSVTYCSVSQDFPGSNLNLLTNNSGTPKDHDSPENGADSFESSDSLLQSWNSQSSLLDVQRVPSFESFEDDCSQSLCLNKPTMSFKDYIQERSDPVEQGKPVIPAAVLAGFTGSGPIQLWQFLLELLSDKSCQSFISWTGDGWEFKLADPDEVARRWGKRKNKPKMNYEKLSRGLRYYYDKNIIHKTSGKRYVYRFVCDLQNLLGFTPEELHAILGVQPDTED
As to conditions: protein: recombinant; tags: N-terminal GST; dsDNA, one strand shown. The procedure, abridged: as §1

The target of the next experiment is T9, SPDEF (Homo sapiens, UniProt O95238 1-335).
T9 sequence: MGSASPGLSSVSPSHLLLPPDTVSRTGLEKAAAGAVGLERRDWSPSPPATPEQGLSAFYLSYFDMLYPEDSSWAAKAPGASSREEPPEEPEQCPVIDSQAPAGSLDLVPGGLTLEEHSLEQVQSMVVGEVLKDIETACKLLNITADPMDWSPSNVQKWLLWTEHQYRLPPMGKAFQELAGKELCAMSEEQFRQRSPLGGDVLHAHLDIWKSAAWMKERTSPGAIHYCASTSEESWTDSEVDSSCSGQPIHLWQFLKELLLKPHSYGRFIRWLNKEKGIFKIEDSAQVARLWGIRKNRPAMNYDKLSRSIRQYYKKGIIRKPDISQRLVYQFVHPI
The conditions noted are these: protein: recombinant; tags: N-terminal GST; dsDNA, one strand shown. The essentials: as §1

The target of another experiment is T10, ETV7 (Homo sapiens, UniProt Q9Y603 1-341).
T10 sequence: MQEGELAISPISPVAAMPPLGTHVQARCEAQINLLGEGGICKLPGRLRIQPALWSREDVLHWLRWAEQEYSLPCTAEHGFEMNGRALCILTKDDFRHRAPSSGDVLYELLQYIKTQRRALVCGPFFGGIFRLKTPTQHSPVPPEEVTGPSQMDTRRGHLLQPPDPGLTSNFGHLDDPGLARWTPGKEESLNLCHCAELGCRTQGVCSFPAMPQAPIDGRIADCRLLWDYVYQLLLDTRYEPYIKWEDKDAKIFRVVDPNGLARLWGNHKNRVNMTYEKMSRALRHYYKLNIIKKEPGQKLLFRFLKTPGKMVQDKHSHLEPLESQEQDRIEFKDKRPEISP
As to conditions: protein: recombinant; tags: N-terminal GST; dsDNA, one strand shown. The essentials:
as §1

For a further experiment, the target named is T11, ELF5 (Homo sapiens, UniProt Q9UKW6-2 1-255).
T11 sequence: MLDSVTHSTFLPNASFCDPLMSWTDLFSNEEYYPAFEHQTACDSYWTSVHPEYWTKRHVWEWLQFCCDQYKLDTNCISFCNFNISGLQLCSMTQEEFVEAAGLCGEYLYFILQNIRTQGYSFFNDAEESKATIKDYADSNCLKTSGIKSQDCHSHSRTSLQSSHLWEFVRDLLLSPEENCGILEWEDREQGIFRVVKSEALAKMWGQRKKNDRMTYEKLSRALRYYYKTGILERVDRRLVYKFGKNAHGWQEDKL
The conditions noted are these: protein: recombinant; tags: N-terminal GST; dsDNA, one strand shown. The procedure, abridged: as §1

The next experiment addresses T12, ETV3 (Homo sapiens, UniProt P41162-2 1-143).
T12 sequence: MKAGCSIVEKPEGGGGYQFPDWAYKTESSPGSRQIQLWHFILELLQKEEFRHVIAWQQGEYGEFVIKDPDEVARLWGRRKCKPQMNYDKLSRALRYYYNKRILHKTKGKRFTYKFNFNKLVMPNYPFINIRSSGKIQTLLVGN
As to conditions: protein: recombinant; tags: N-terminal GST; dsDNA, one strand shown. The essentials:
as §1

Another experiment has as its target ETV6 (Homo sapiens, UniProt P41212 1-452). As to conditions: protein: recombinant; tags: N-terminal GST; dsDNA, one strand shown. The essentials:
as §1

ETV5, sequence (P41161 whole entry): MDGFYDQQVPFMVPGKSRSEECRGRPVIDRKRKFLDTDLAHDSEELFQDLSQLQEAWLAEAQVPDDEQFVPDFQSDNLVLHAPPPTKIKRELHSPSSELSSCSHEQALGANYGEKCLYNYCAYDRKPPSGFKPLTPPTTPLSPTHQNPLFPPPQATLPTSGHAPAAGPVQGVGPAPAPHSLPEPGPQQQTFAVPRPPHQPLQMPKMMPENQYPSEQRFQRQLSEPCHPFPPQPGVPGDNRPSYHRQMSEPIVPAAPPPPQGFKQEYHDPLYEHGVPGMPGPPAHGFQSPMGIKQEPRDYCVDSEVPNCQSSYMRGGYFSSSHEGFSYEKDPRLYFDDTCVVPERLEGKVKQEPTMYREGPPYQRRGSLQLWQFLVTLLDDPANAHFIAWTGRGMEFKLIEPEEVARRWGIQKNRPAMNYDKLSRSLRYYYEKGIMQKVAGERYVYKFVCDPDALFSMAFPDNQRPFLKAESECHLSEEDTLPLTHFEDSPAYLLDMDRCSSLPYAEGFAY
CRX, sequence (O43186 whole entry): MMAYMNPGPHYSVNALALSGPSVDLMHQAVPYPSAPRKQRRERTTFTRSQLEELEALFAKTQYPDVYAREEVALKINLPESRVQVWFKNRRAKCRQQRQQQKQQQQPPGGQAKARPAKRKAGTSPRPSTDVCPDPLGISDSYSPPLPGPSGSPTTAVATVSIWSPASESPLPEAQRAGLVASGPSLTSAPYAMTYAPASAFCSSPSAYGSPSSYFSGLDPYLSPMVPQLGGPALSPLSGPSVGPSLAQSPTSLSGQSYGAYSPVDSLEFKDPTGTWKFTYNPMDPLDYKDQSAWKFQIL
ELF4, sequence (Q99607 whole entry): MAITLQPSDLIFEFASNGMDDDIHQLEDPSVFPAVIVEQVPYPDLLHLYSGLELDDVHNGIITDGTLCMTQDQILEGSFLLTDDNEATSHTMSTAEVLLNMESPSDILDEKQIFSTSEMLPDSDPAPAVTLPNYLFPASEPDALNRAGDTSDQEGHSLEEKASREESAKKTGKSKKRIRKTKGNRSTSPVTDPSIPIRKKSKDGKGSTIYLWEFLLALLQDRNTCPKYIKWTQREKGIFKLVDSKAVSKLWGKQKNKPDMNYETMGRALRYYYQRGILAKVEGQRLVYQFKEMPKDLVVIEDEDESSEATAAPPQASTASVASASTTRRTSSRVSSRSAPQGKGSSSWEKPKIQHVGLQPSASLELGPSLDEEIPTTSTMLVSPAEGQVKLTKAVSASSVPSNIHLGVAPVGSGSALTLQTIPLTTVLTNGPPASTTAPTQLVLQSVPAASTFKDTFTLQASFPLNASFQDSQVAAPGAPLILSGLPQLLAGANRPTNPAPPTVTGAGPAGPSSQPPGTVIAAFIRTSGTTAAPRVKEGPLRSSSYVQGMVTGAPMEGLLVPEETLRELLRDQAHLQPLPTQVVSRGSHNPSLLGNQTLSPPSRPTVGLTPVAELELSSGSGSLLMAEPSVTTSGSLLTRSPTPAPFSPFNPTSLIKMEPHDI
ETV6, sequence (P41212 whole entry): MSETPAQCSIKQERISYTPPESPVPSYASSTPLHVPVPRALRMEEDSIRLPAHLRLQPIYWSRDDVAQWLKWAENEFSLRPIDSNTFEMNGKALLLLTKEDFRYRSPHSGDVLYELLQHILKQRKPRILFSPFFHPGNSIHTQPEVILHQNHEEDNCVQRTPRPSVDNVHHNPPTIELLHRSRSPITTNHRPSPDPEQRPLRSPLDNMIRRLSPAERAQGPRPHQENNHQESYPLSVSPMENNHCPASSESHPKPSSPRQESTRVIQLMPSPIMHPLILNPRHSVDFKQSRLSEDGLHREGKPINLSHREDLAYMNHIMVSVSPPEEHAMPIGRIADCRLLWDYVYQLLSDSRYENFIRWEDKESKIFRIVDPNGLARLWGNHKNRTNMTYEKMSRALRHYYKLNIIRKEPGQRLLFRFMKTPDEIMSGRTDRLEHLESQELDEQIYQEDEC
ETV1, sequence (P50549 whole entry): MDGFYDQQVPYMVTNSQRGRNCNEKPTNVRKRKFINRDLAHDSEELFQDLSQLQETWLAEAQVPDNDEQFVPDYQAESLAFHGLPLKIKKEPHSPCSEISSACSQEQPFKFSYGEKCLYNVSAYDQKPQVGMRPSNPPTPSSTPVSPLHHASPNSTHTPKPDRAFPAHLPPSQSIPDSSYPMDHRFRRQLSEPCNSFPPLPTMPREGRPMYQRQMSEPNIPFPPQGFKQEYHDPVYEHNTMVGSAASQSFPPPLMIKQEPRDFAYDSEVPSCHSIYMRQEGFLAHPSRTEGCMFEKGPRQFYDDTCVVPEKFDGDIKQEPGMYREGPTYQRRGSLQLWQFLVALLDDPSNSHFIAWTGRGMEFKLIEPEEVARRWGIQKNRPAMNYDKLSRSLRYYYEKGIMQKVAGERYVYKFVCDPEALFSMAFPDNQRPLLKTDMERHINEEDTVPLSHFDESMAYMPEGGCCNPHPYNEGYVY

In the case of TCCCAT, the binding signal with FEV was 1.32 fold enrichment (6-mer frequency, TF over GST control); with ETV5 it was 1.34 fold enrichment (6-mer frequency, TF over GST control); with HSF1, 1.21 fold enrichment (6-mer frequency, TF over GST control); in the experiment with SPIC, 1.45 fold enrichment (6-mer frequency, TF over GST control); with ELF4 it was 1.29 fold enrichment (6-mer frequency, TF over GST control); in the experiment with ELK4, 1.27 fold enrichment (6-mer frequency, TF over GST control). Moreover, the binding signal with ETV2 is 1.41 fold enrichment (6-mer frequency, TF over GST control); with ELF3, 1.44 fold enrichment (6-mer frequency, TF over GST control); in the experiment with CRX, 1.43 fold enrichment (6-mer frequency, TF over GST control); in the experiment with ETV1 it was 1.37 fold enrichment (6-mer frequency, TF over GST control); in the experiment with ERF it was 1.4 fold enrichment (6-mer frequency, TF over GST control); with ETV3L it was 1.38 fold enrichment (6-mer frequency, TF over GST control). Also, the binding signal with ETS2 was 1.4 fold enrichment (6-mer frequency, TF over GST control); in the experiment with SPDEF, 1.23 fold enrichment (6-mer frequency, TF over GST control); with ETV7 it was 1.28 fold enrichment (6-mer frequency, TF over GST control); with ELF5 it was 1.44 fold enrichment (6-mer frequency, TF over GST control); with ETV3 it was 1.32 fold enrichment (6-mer frequency, TF over GST control); with ETV6, 1.37 fold enrichment (6-mer frequency, TF over GST control).

The values are drawn from article PMC7862700, “An all-to-all approach to the identification of sequence-specific readers for epigenetic DNA modifications on cytosine”.
